Laboratory results published in PubChem BioAssay (NCATS).
“And” between values parts separate entries of the source, which are not always exact repeats. Equal entries are not always repeated. Results filed as inconclusive are left out. The source made the active and inactive calls. Unless noted, calls come from the whole dose curve; as a rule, active = well fitted inhibition curve with a large enough effect; inconclusive = small, poorly fitted or top-dose-only effect; inactive = flat fitted curve, though single readings scatter.

Experiments:
[1] = Drug repurposing screens with cells derived from glioblastoma tumor samples (AID 1345199); settings: GBM patient neurospheres viability, ATP luminescence, 48 h; note: nearly all actives have a fitted effect of over 40% in size; note: potency is the fitted concentration of half-maximal effect; for activity, negative = cell killing: % is set by controls: 0 for no effect and ±100 for the full control effect
How it was run: (§1)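 Four patient lines of CD133+ GBM neurospheres were screened at several concentrations; hits were retested in those lines plus three slower-growing GBM lines, using 48-hour treatment and ATP-based viability.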

[2] = tested on: astro; experiment: as above; settings: viability, ATP luminescence, 48 h; series mostly up to 45.9 µM
How it was run: as §1

[3] = biological target: Nuclear receptor subfamily 1 group I member 2 (Rattus norvegicus) (UniProt Q9R1A7); experiment: qHTS assay for small molecule activators of the rat pregnane X receptor (rPXR) signaling pathway (AID 651751; call rule not given here; note: 0% is about no effect); settings: rPXR reporter cells, luciferase (One-Glo), 24 h
[4] = qHTS assay for small molecule activators of the human pregnane X receptor (PXR) signaling pathway (AID 720659; call rule not given here; note: 0% is about no effect); settings: DPX-2 HepG2 CYP3A4-luciferase, 24 h; series mostly up to 92.3 µM
[5] = at 45.9 µM (top of the series), tumour line B
[6] = at 45.9 µM (top of the series), tumour line D
[7] = at 46.1 µM (top of the series), tumour line C
[8] = at 20 µM (top of the series), tumour line C
[9] = at 21.2 µM (top of the series), tumour line B
[10] = at 21.2 µM (top of the series), tumour line D
[11] = at 46 µM (top of the series), tumour line A

Nuclear receptor subfamily 1 group I member 2 (Rattus norvegicus), sequence (Q9R1A7 whole entry, looked up): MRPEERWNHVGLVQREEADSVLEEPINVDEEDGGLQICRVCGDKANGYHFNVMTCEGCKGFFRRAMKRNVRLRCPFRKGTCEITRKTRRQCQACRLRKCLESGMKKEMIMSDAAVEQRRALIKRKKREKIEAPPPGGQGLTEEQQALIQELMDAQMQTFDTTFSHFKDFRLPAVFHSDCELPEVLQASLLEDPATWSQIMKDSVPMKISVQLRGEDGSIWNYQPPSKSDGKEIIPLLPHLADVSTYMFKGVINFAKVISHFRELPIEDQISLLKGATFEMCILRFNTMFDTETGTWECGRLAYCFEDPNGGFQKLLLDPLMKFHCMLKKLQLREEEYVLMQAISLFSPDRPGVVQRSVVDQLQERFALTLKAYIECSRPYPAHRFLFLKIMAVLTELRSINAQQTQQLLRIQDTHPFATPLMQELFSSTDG

c1ccc2c(c1)OCC(CN1CCCCC1)O2 (configuration not stated)
inactive: activity, negative = cell killing [1, 5] 0.315% | activity, negative = cell killing [1, 6] -10.7% | activity, negative = cell killing [1, 7] -13% | Potency [2]

CC(C)CN(C[C@@H](OP(=O)(O)O)[C@H](Cc1ccccc1)NC(=O)O[C@H]1CCOC1)S(=O)(=O)c1ccc(N)cc1
inactive: activity, negative = cell killing [1, 5] -7.11% | activity, negative = cell killing [1, 6] -11.4% | activity, negative = cell killing [1, 7] -18.7% | Potency [2]

Cc1cc(=O)c(C(=O)N[C@@H](C(=O)N[C@@H]2C(=O)N3C(C(=O)O)=C(CSc4nnnn4C)CS[C@H]23)c2ccc(O)cc2)c[nH]1
inactive: activity, negative = cell killing [1, 5] -7.34% | activity, negative = cell killing [1, 6] 13% | activity, negative = cell killing [1, 7] -6.97% | Potency [2]

CC(C)(C)CC(C)(C)c1ccc(OCCO)cc1
active: Potency ([1]; tumour line D) 10 µM | Potency [2] 35.5 µM
inactive: activity, negative = cell killing [1, 5] -26.2% | activity, negative = cell killing [1, 7] -20.5% | max response [3] -14.4%

C=CC1=C(C(=O)O)N2C(=O)[C@@H](NC(=O)/C(=N/OCC(=O)O)c3csc(N)n3)[C@H]2SC1 (stereo in doubt)
inactive: activity, negative = cell killing [1, 8] 2.81% | activity, negative = cell killing [1, 9] -6.13% | activity, negative = cell killing [1, 10] -19.8% | Potency [2]

NC(=O)[C@H]1O[C@@H](O)[C@H](O)[C@@H](O)[C@@H]1O
inactive: activity, negative = cell killing [1, 5] -7.58% | activity, negative = cell killing [1, 6] -15.7% | activity, negative = cell killing [1, 7] -23.5% | Potency [2]

OC[C@H]1OC([S-])[C@H](O)[C@@H](O)[C@@H]1O.[Au+] (some centres not stated)
inactive: activity, negative = cell killing [1, 5] -5.43% | activity, negative = cell killing [1, 6] -19.5% | activity, negative = cell killing [1, 7] -19.6% | Potency [2]

ClC(Cl)Cl
inactive: activity, negative = cell killing [1, 5] 0.236% | activity, negative = cell killing [1, 6] -13.8% | activity, negative = cell killing [1, 7] -5.54% | Potency [2] | max response [3] -6.93% | outcome [4]

COC(=O)CC[C@H](N)C(=O)O
inactive: activity, negative = cell killing [1, 5] -13.7% | activity, negative = cell killing [1, 6] -12.9% | Potency [2]

CC1CCC(NC(=O)N(CCCl)N=O)CC1 (configuration not stated)
inactive: activity, negative = cell killing [1, 5] -5.97% | activity, negative = cell killing [1, 6] 0.785% | activity, negative = cell killing [1, 7] -19.7% | Potency [2]

CCC[C@@H]1C[C@@H](C(=O)N[C@@H]([C@H]2O[C@H](SC)[C@H](O)[C@@H](O)[C@H]2O)[C@H](C)Cl)N(C)C1
inactive: activity, negative = cell killing [1, 5] 1.77% | activity, negative = cell killing [1, 6] -7.32% | activity, negative = cell killing [1, 11] -25.1% | Potency [2]

CCSc1ccc2c(c1)N(CCCN1CCN(C)CC1)c1ccccc1S2
inactive: activity, negative = cell killing [1, 8] -10.8% | activity, negative = cell killing [1, 9] -0.856% | Potency [2]
active: Potency ([1]; tumour line A) 6.31 µM

C=CC(C)(O)CC/C=C(\C)CCC=C(C)C (configuration not stated)
inactive: activity, negative = cell killing [1, 5] -7.36% | activity, negative = cell killing [1, 6] -9.56% | activity, negative = cell killing [1, 11] -15.8% | Potency [2] | max response [3] 14.8%

O=P(O)(O)OP(=O)(O)O
inactive: activity, negative = cell killing [1, 5] -12.9% | activity, negative = cell killing [1, 6] -11% | activity, negative = cell killing [1, 7] -5.23% | Potency [2]

CC(=C\c1ccccc1)/C=C1/SC(=S)N(CC(=O)O)C1=O
inactive: activity, negative = cell killing [1, 6] -25% | activity, negative = cell killing [1, 7] -14.3% | Potency [2]

OCCN1CCN(CC/C=C2/c3ccccc3Sc3ccc(Cl)cc32)CC1
inactive: activity, negative = cell killing [1, 9] -19.4% | activity, negative = cell killing [1, 10] -24.9% | Potency [2]

O=C(O)c1ccc(OCCn2ccnc2)cc1
inactive: activity, negative = cell killing [1, 5] -11.4% | activity, negative = cell killing [1, 6] -25.4% | activity, negative = cell killing [1, 7] -11.9% | Potency [2]

C#C[C@]1(O)CC[C@H]2[C@@H]3CCC4=C(CCC(=O)C4)[C@H]3CC[C@@]21C
inactive: activity, negative = cell killing [1, 8] -4.47% | activity, negative = cell killing [1, 9] -8.06% | activity, negative = cell killing [1, 10] -3.97% | Potency [2]

[O-][N+](=Nc1ccccc1)c1ccccc1
inactive: activity, negative = cell killing [1, 5] -12.7% | activity, negative = cell killing [1, 6] -9.27% | activity, negative = cell killing [1, 7] -6.88% | Potency [2] | outcome [4]

O=C1c2ccccc2C(=O)C1c1ccc(F)cc1
inactive: activity, negative = cell killing [1, 5] -20.2% | activity, negative = cell killing [1, 6] -13.5% | activity, negative = cell killing [1, 11] -45.8% | Potency [2]

CCCCCCCCCCCCCCCCCCOCC(COP(=O)([O-])OCC[N+](C)(C)C)OC (configuration not stated)
active: Potency ([1]; tumour line A) 35.5 µM
inactive: activity, negative = cell killing [1, 6] -24.7% | activity, negative = cell killing [1, 7] -1.43% | Potency [2]

CC1=CC(=O)NS(=O)(=O)O1
inactive: activity, negative = cell killing [1, 5] -5.56% | activity, negative = cell killing [1, 6] 0.134% | activity, negative = cell killing [1, 7] -19.5% | max response [3] 4.96% and 0.0631% | outcome [4]

OC[C@H]1O[C@@H]2O[C@H]3[C@H](O)[C@@H](O)[C@@H](O[C@H]4[C@H](O)[C@@H](O)[C@@H](O[C@H]5[C@H](O)[C@@H](O)[C@@H](O[C@H]6[C@H](O)[C@@H](O)[C@@H](O[C@H]7[C@H](O)[C@@H](O)[C@@H](O[C@H]1[C@H](O)[C@H]2O)O[C@@H]7CO)O[C@@H]6CO)O[C@@H]5CO)O[C@@H]4CO)O[C@@H]3CO
inactive: activity, negative = cell killing [1, 5] -13.8% | activity, negative = cell killing [1, 6] -5.74% | activity, negative = cell killing [1, 7] -2.87% | Potency [2] | max response [3] 1.3% and 2.85% | outcome [4]
